# Reference: paper PMC5540273 (PLoS ONE, 2017)
# Like-named read-outs stand apart in the source and are kept apart here.
# Key:
# EPHA7 = settings: concentration: 1 μM, replicates: in singlicate; n = 1
# EPHA8 = settings: concentration: 1 μM, replicates: in singlicate; n = 1
# EPHB1 = settings: concentration: 1 μM, replicates: in singlicate; n = 1
# EPHB2 = settings: concentration: 1 μM, replicates: in singlicate; n = 1
# EPHB3 = settings: concentration: 1 μM, replicates: in singlicate; n = 1
# EPHB4 = settings: concentration: 1 μM, replicates: in singlicate; n = 1
# EPHB6 = settings: concentration: 1 μM, replicates: in singlicate; n = 1
# ERBB2 = settings: concentration: 1 μM, replicates: in singlicate; n = 1
# ERBB3 = settings: concentration: 1 μM, replicates: in singlicate; n = 1
# ERBB4 = settings: concentration: 1 μM, replicates: in singlicate; n = 1
# ERK1 = test system: T1, ERK1; settings: concentration: 1 μM, replicates: in singlicate; n = 1
# T1 construct: gene MAPK3
# ERK2 = test system: T2, ERK2; settings: concentration: 1 μM, replicates: in singlicate; n = 1
# T2 construct: gene MAPK1
# ERK3 = test system: T3, ERK3; settings: concentration: 1 μM, replicates: in singlicate; n = 1
# T3 construct: gene MAPK6
# ERK4 = test system: T4, ERK4; settings: concentration: 1 μM, replicates: in singlicate; n = 1
# T4 construct: gene MAPK4
# ERK5 = test system: T5, ERK5; settings: concentration: 1 μM, replicates: in singlicate; n = 1
# T5 construct: gene MAPK7
# ERK8 = test system: T6, ERK8; settings: concentration: 1 μM, replicates: in singlicate; n = 1
# T6 construct: gene MAPK15
# ERN1 = settings: concentration: 1 μM, replicates: in singlicate; n = 1
# FAK = test system: T7, FAK; settings: n = 1
# T7 construct: gene PTK2
# FER = settings: concentration: 1 μM, replicates: in singlicate; n = 1
# FES = settings: concentration: 1 μM, replicates: in singlicate; n = 1
# [1] = concentration: 1 μM, replicates: in singlicate
# 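Note: KINOMEscan kinase panel screen.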
smiles,measurement,setting,value
COc1ccc(C2=C(Nc3cccc(O)c3)C(=O)NC2=O)cc1 [SB-390766],%Inh,EPHA7,4%
same,%Inh,EPHA8,11%
same,%Inh,EPHB1,9%
same,%Inh,EPHB2,87%
same,%Inh,EPHB3,5%
same,%Inh,EPHB4,0%
same,%Inh,EPHB6,10%
same,%Inh,ERBB2,11%
same,%Inh,ERBB3,0%
same,%Inh,ERBB4,12%
same,%Inh,ERK1,0%
same,%Inh,ERK2,0%
same,%Inh,ERK3,6%
same,%Inh,ERK4,22%
same,%Inh,ERK5,100%
same,%Inh,ERK8,15%
same,%Inh,ERN1,20%
same,%Inh,FAK; [1],98.1%
same,%Inh,FER,0%
same,%Inh,FES,0%
Cc1ccc(NC(=O)c2ccc(Cl)c(Cl)c2)cc1-c1ccc(C(=O)Nc2ccncc2)cc1 [GSK1398460],%Inh,EPHA7,9%
same,%Inh,EPHA8,35%
same,%Inh,EPHB1,17%
same,%Inh,EPHB2,17%
same,%Inh,EPHB3,25%
same,%Inh,EPHB4,19%
same,%Inh,EPHB6,16%
same,%Inh,ERBB2,2%
same,%Inh,ERBB3,0%
same,%Inh,ERBB4,4%
same,%Inh,ERK1,5%
same,%Inh,ERK2,2%
same,%Inh,ERK3,0%
same,%Inh,ERK4,13%
same,%Inh,ERK5,0%
same,%Inh,ERK8,0%
same,%Inh,ERN1,0%
same,%Inh,FAK; [1],0%
same,%Inh,FER,34%
same,%Inh,FES,0%
Cc1ccc(C)c(NC(=O)Nc2ccc(C)c(-c3ccc(C(=O)Nc4ccncc4)cc3)c2)c1 [GSK1398473],%Inh,EPHA7,3%
same,%Inh,EPHA8,46%
same,%Inh,EPHB1,23%
same,%Inh,EPHB2,32%
same,%Inh,EPHB3,12%
same,%Inh,EPHB4,14%
same,%Inh,EPHB6,0%
same,%Inh,ERBB2,0%
same,%Inh,ERBB3,0%
same,%Inh,ERBB4,44%
same,%Inh,ERK1,0%
same,%Inh,ERK2,16%
same,%Inh,ERK3,9%
same,%Inh,ERK4,28%
same,%Inh,ERK5,0%
same,%Inh,ERK8,0%
same,%Inh,ERN1,0%
same,%Inh,FAK; [1],0%
same,%Inh,FER,13%
same,%Inh,FES,0%
CS(=O)(=O)c1cccc(CNc2nc(Nc3ccc4c(c3)CCC(=O)N4)ncc2C(F)(F)F)c1,%Inh,EPHA7,0%
same,%Inh,EPHA8,0%
same,%Inh,EPHB1,0%
same,%Inh,EPHB2,0%
same,%Inh,EPHB3,0%
same,%Inh,EPHB4,0%
same,%Inh,EPHB6,21%
same,%Inh,ERBB2,45%
same,%Inh,ERBB3,0%
same,%Inh,ERBB4,3%
same,%Inh,ERK1,0%
same,%Inh,ERK2,17%
same,%Inh,ERK3,0%
same,%Inh,ERK4,0%
same,%Inh,ERK5,15%
same,%Inh,ERK8,90%
same,%Inh,ERN1,0%
same,%Inh,FAK; 1 µM,100%
same,%Inh,FER,0%
same,%Inh,FES,12%
Cc1nn2c(=O)cc(N3CCO[C@H](C)C3)nc2n1Cc1cccc(Cl)c1Cl [GSK2373693],%Inh,EPHA7,0%
same,%Inh,EPHA8,2%
same,%Inh,EPHB1,3%
same,%Inh,EPHB2,66%
same,%Inh,EPHB3,0%
same,%Inh,EPHB4,5%
same,%Inh,EPHB6,3%
same,%Inh,ERBB2,0%
same,%Inh,ERBB3,0%
same,%Inh,ERBB4,0%
same,%Inh,ERK1,0%
same,%Inh,ERK2,0%
same,%Inh,ERK3,0%
same,%Inh,ERK4,19%
same,%Inh,ERK5,0%
same,%Inh,ERK8,26%
same,%Inh,ERN1,0%
same,%Inh,FAK; [1],0%
same,%Inh,FER,8%
same,%Inh,FES,0%
